Test results: PubChem BioAssay (NCI)
This is part of a sample that, as a whole, favours compounds with a hit. Of some 83,000 tested, about 20% had one in any assay.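 Step 1: grow cells in 96-well plates. Step 2: add test compound at a single concentration. Step 3: incubate 48 h. Step 4: record percent growth.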 Activity calls are given as the source filed them. Rule for the calls: active = growth percent below 10; inactive = the rest.

Key:
Experiment in all cases: NCI-60 one-dose screen, 48 h (100 = growth as untreated, 0 = no growth, -100 = all killed)
Conditions in all cases: 10 µM
HCT-15 colon = system: HCT-15 colon
HT29 colon = system: HT29 colon
SNB-75 CNS = system: SNB-75 CNS
SNB-19 CNS = system: SNB-19 CNS
U251 CNS = system: U251 CNS
PC-3 prostate = system: PC-3 prostate
SK-MEL-5 melanoma = system: SK-MEL-5 melanoma
UACC-62 melanoma = system: UACC-62 melanoma
LOX IMVI melanoma = system: LOX IMVI melanoma
SK-MEL-28 melanoma = system: SK-MEL-28 melanoma

Measured: growth

Cc1ccc(NC(=S)NNC(=S)Nc2ccc(C)cc2)cc1
inactive: HCT-15 colon 44.1% | HT29 colon 82.6% | SNB-75 CNS 40.2% | SNB-19 CNS 65.4% | U251 CNS 56.8% | PC-3 prostate 77.2% | SK-MEL-5 melanoma 55.6% | UACC-62 melanoma 48.2% | LOX IMVI melanoma 75.3% | SK-MEL-28 melanoma 70.8%

CCOC(=O)Cn1c(=O)c2sc3ncccc3c2n2nnc(-c3ccccc3)c12
inactive: HCT-15 colon 107% | HT29 colon 107% | SNB-75 CNS 77.2% | SNB-19 CNS 101% | U251 CNS 104% | PC-3 prostate 94.8% | SK-MEL-5 melanoma 104% | UACC-62 melanoma 90.5% | LOX IMVI melanoma 97.4% | SK-MEL-28 melanoma 104%

CCN(CC)CC(=O)N(CC)c1ccc(C)c(Cl)c1
inactive: HCT-15 colon 101% | HT29 colon 90.1% | SNB-75 CNS 96.9% | SNB-19 CNS 104% | U251 CNS 87% | PC-3 prostate 88.2% | SK-MEL-5 melanoma 98.4% | UACC-62 melanoma 97.7% | LOX IMVI melanoma 93.2% | SK-MEL-28 melanoma 108%

CCc1cc(Cl)c(OC)c(C(=O)NCC2CCCN2CC)c1O (stereo not given)
inactive: HCT-15 colon 91.8% | HT29 colon 89.5% | SNB-75 CNS 67.1% | SNB-19 CNS 91.2% | U251 CNS 83.8% | PC-3 prostate 73.7% | SK-MEL-5 melanoma 83.4% | UACC-62 melanoma 97% | LOX IMVI melanoma 90.6% | SK-MEL-28 melanoma 109%

C[C@@H](C[C@H](CCO)c1ccccc1)c1ccc2ccccc2c1
active: HCT-15 colon -75% | HT29 colon -72.8% | SNB-75 CNS -8.12% | SNB-19 CNS -78.3% | U251 CNS -95% | PC-3 prostate -89.2% | SK-MEL-5 melanoma -87.9% | UACC-62 melanoma -76.2% | LOX IMVI melanoma -94.5% | SK-MEL-28 melanoma -79.3%

COc1ccc(-c2n[nH]nc2-c2cc(OC)c3c(c2OC)OCO3)cc1
inactive: HCT-15 colon 35.5% | SNB-19 CNS 51.8% | U251 CNS 13.8% | PC-3 prostate 26.3% | UACC-62 melanoma 40.6% | LOX IMVI melanoma 37% | SK-MEL-28 melanoma 63%
active: HT29 colon 4.41% | SNB-75 CNS 4.8% | SK-MEL-5 melanoma 6.78%

O=C(CC(CC(=O)c1ccccc1)c1ccccc1O)c1ccccc1
inactive: HCT-15 colon 96.5% | HT29 colon 90.3% | SNB-75 CNS 89.1% | SNB-19 CNS 91.2% | U251 CNS 92% | PC-3 prostate 81% | SK-MEL-5 melanoma 88.6% | UACC-62 melanoma 81.5% | LOX IMVI melanoma 93.5% | SK-MEL-28 melanoma 101%

Cc1ccc(C(SCC(N)C(=O)O)(c2ccc(C)cc2)c2ccc(C)cc2)cc1 (stereo not given)
inactive: HCT-15 colon 30.1% | HT29 colon 14.1% | SNB-19 CNS 30.4% | U251 CNS 25.4% | PC-3 prostate 11.2% | SK-MEL-5 melanoma 16.5% | UACC-62 melanoma 30.7% | LOX IMVI melanoma 40.6% | SK-MEL-28 melanoma 56.6%
active: SNB-75 CNS -6.9%

COc1cc2cc(Oc3ccc(NC(=O)Nc4ccc(Cl)c(C(F)(F)F)c4)cc3)c(C)nc2cc1OC
inactive: SNB-75 CNS 12.5% | SNB-19 CNS 23.7%
active: HCT-15 colon 1.27% | HT29 colon -24.9% | U251 CNS -80.4% | PC-3 prostate -0.614% | SK-MEL-5 melanoma -73.4% | UACC-62 melanoma -51.5% | LOX IMVI melanoma -81.3% | SK-MEL-28 melanoma -35.9%

COc1cccc2ccc(CC(O)(c3ccccc3)c3ccccc3)nc12
inactive: HCT-15 colon 54.7% | HT29 colon 91.8% | SNB-75 CNS 74.6% | SNB-19 CNS 96.6% | U251 CNS 97% | PC-3 prostate 79% | SK-MEL-5 melanoma 87% | UACC-62 melanoma 86.2% | LOX IMVI melanoma 92.4% | SK-MEL-28 melanoma 106%

CCN(CC)CCOc1cccc2c1C(=O)c1cccc(OCCN(CC)CC)c1C2=O
inactive: HCT-15 colon 57% | HT29 colon 13.8% | SNB-75 CNS 53.3% | SNB-19 CNS 31.8% | U251 CNS 24.8% | PC-3 prostate 32.2% | SK-MEL-5 melanoma 72% | UACC-62 melanoma 56.9% | LOX IMVI melanoma 18.2% | SK-MEL-28 melanoma 82.5%

Cc1c[nH]c(=O)n(Cc2nnc(CCC(=O)c3nc4ccccc4[nH]3)o2)c1=O
inactive: HCT-15 colon 65.3% | SNB-19 CNS 33.2% | U251 CNS 16.6% | PC-3 prostate 19.3% | SK-MEL-5 melanoma 13.2% | UACC-62 melanoma 41% | LOX IMVI melanoma 35.6% | SK-MEL-28 melanoma 40.9%
active: HT29 colon 8.43% | SNB-75 CNS -33%

Cc1nn(-c2ccc(-c3ccc(OC(F)(F)F)cc3)cc2)c2nc(Cc3ccccc3)nc(N)c12
inactive: HCT-15 colon 76.9% | HT29 colon 59.6% | SNB-75 CNS 34.9% | SNB-19 CNS 39.3% | U251 CNS 20.7% | PC-3 prostate 64.4% | SK-MEL-5 melanoma 87.7% | UACC-62 melanoma 85.6% | LOX IMVI melanoma 31% | SK-MEL-28 melanoma 103%

Cc1cc(=O)n2nnc3cc(C(F)(F)F)ccc3n12
inactive: HCT-15 colon 101% | HT29 colon 104% | SNB-75 CNS 116% | SNB-19 CNS 109% | U251 CNS 107% | PC-3 prostate 101% | SK-MEL-5 melanoma 109% | UACC-62 melanoma 102% | LOX IMVI melanoma 106% | SK-MEL-28 melanoma 118%

O=C1OC(C(Cl)(Cl)Cl)OC1C(Cl)(Cl)Cl (stereo not given)
inactive: HCT-15 colon 109% | HT29 colon 105% | SNB-75 CNS 104% | SNB-19 CNS 102% | U251 CNS 104% | PC-3 prostate 86.8% | SK-MEL-5 melanoma 107% | UACC-62 melanoma 95.3% | LOX IMVI melanoma 97% | SK-MEL-28 melanoma 107%

COc1cc2cc(Oc3ccc(NC(=O)c4cccc(C(F)(F)F)c4)cc3)c(C)nc2cc1OC
inactive: HCT-15 colon 38.3% | HT29 colon 31.3% | SNB-75 CNS 68.4% | SNB-19 CNS 58.8% | U251 CNS 19.5% | UACC-62 melanoma 29.3% | LOX IMVI melanoma 45.8% | SK-MEL-28 melanoma 71.4%
active: PC-3 prostate 9.54% | SK-MEL-5 melanoma 2.78%

O=[N+]([O-])c1cc(Cl)cc(Cl)c1O
inactive: HCT-15 colon 101% | HT29 colon 97.7% | SNB-75 CNS 90.8% | SNB-19 CNS 103% | U251 CNS 104% | PC-3 prostate 103% | SK-MEL-5 melanoma 101% | UACC-62 melanoma 103% | LOX IMVI melanoma 92.6% | SK-MEL-28 melanoma 102%

CC(C)(C)c1nn(-c2ccccc2)c2c1CC1(CN2Cc2ccc(Cl)cc2)C(=O)c2ccccc2C1=O
inactive: HCT-15 colon 88.2% | HT29 colon 65.1% | SNB-75 CNS 120% | SNB-19 CNS 84.5% | U251 CNS 85.7% | PC-3 prostate 44.2% | SK-MEL-5 melanoma 78.5% | UACC-62 melanoma 73.6% | LOX IMVI melanoma 81.8% | SK-MEL-28 melanoma 102%

CC(=O)O[C@@]12CO[C@@H]1C[C@H](O)[C@@]1(C)C(=O)[C@H](O)C3=C(C)[C@@H](OC(=O)[C@H](O)[C@@H](NC(=O)OC(C)(C)C)c4ccccc4)C[C@@](O)([C@@H](OC(=O)c4ccccc4)C12)C3(C)C (stereo not given in full)
inactive: HCT-15 colon 16.5% | SNB-19 CNS 37.8% | U251 CNS 24.2% | PC-3 prostate 31.7% | SK-MEL-5 melanoma 28.6% | UACC-62 melanoma 52.5% | LOX IMVI melanoma 44.6% | SK-MEL-28 melanoma 77.9%
active: HT29 colon 6.02% | SNB-75 CNS -2.3%

COc1ccc(C2=Cn3c(CCC(=O)c4nc5ccccc5[nH]4)nnc3SC2)cc1
inactive: HCT-15 colon 104% | HT29 colon 58.2% | SNB-75 CNS 110% | SNB-19 CNS 113% | U251 CNS 94.1% | PC-3 prostate 84.2% | SK-MEL-5 melanoma 87.7% | UACC-62 melanoma 106% | LOX IMVI melanoma 83.7% | SK-MEL-28 melanoma 111%

Cc1ccc(C)c(COc2cc(NC(=O)c3ccc4c(c3)OCO4)ccc2N(C)S(C)(=O)=O)c1
active: HT29 colon 5.29% | SNB-75 CNS 4.74% | SK-MEL-5 melanoma -42.5%
inactive: HCT-15 colon 11.2% | SNB-19 CNS 18.3% | U251 CNS 12.9% | PC-3 prostate 26.8% | UACC-62 melanoma 15.8% | LOX IMVI melanoma 36% | SK-MEL-28 melanoma 64.6%

Cc1ccc(NC(=O)N2CCCCC2)cc1[N+](=O)[O-]
inactive: HCT-15 colon 96% | HT29 colon 103% | SNB-75 CNS 90.5% | SNB-19 CNS 98.4% | U251 CNS 101% | PC-3 prostate 76.6% | SK-MEL-5 melanoma 103% | UACC-62 melanoma 86.7% | LOX IMVI melanoma 97% | SK-MEL-28 melanoma 105%

COc1ccc(C(=O)CC(CC(=O)c2ccc(OC)cc2)c2c(C)nn(-c3ccccc3)c2Cl)cc1
inactive: HCT-15 colon 100% | HT29 colon 87% | SNB-75 CNS 91.3% | SNB-19 CNS 93.3% | U251 CNS 102% | PC-3 prostate 85.6% | SK-MEL-5 melanoma 90.2% | UACC-62 melanoma 88.3% | LOX IMVI melanoma 83.3% | SK-MEL-28 melanoma 105%

O=C(CSc1nccc(Nc2cccc3ccccc23)n1)c1ccc(Cl)cc1
inactive: HCT-15 colon 101% | HT29 colon 86.9% | SNB-75 CNS 88% | SNB-19 CNS 89.3% | U251 CNS 96.1% | PC-3 prostate 83.9% | SK-MEL-5 melanoma 98.3% | UACC-62 melanoma 70.2% | LOX IMVI melanoma 77.6% | SK-MEL-28 melanoma 106%

Nc1ccc(CC[C@H]2CCC/C=C/[C@@H]3C[C@H](O)C[C@H]3[C@H](O)/C=C/C(=O)O2)cc1
active: HCT-15 colon 6.58% | HT29 colon -39.8% | SK-MEL-5 melanoma -84.9% | LOX IMVI melanoma -74.4% | SK-MEL-28 melanoma 5.16%
inactive: SNB-75 CNS 32.3% | SNB-19 CNS 29.5% | U251 CNS 15.8% | PC-3 prostate 12.9% | UACC-62 melanoma 11.7%

O=C(Nc1nc(-c2ccccc2)nc2c1sc(=S)n2-c1ccccc1)C(F)(F)F
inactive: HCT-15 colon 88.4% | HT29 colon 94.8% | SNB-75 CNS 96.5% | SNB-19 CNS 105% | U251 CNS 90.6% | PC-3 prostate 79.5% | SK-MEL-5 melanoma 90.4% | UACC-62 melanoma 86% | LOX IMVI melanoma 84.4% | SK-MEL-28 melanoma 104%

CC(=O)[C@@]12O[C@](C)(c3ccccc3)O[C@@H]1CC1C3CCC4=CC(=O)CC[C@]4(C)C3CC[C@@]12C (stereo not given in full)
inactive: HCT-15 colon 71% | HT29 colon 69.6% | SNB-75 CNS 79.5% | SNB-19 CNS 85.3% | U251 CNS 72.3% | PC-3 prostate 31.1% | SK-MEL-5 melanoma 55.1% | UACC-62 melanoma 63% | LOX IMVI melanoma 72.3% | SK-MEL-28 melanoma 99%
